ClpP mod = qHTS Assay for Activators of ClpP; Potency, µM (titrated, usually from 57.5 µM); 340,000 compounds, 1.9% hits; purified B. subtilis ClpP, FRET peptide cleavage, 20 min; active = well fitted falling curve with a large enough effect; inconclusive = small, poorly fitted or top-dose-only effect; inactive = no such curve, though single readings can be large or run the other way; also: the source files actives as falling curves though it sought activators and does not explain the sign; nearly all actives have a fitted effect of over 65% in size
Target sequence (P80244 whole entry, looked up): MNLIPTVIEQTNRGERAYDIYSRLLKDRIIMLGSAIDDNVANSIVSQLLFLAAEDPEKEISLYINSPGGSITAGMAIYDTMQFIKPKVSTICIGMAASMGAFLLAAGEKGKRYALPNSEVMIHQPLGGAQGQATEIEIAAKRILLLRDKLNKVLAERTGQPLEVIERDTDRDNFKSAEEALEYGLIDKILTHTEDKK
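Buffer: 100 mM Tris/HCl pH8, 100 mM KCl, 0.05% low protease BSA, 2.5% glycerol, 0.01% Tween-20. ClpP 10 microg/mL final; 20 min RT; delta FRET normalized to ADEP and DMSO controls.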
Sfp inh = Sfp phosphopantetheinyl transferase inhibition; Potency, µM, usual class: inhibitors; 310,000 compounds, 3.5% hits; Biochemical Sfp PPTase activity, qHTS;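 also: the enzyme is Sfp with the accession as filed and its product quenches rhodamine fluorescence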
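Step 1, compound plus 15 nM Sfp-PPTase, 15 min, room temperature. Step 2, add rhodamine-CoA (5 uM) and BHQ-2-YbbR (12.5 uM). Step 3, read 525/598 nm fluorescence at 0 and 30 min.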
uPA generation = cell surface uPA generation inhibition | cell surface uPA generation assay, qHTS | Potency, µM (doses to about 38.3 µM), actives largely listed as inhibitors | 330,000 compounds, 0.31% hits | AID 540303; active = well fitted inhibition curve with a large enough effect; inconclusive = small, poorly fitted or top-dose-only effect; inactive = no such curve, though single readings can be large or run the other way; tested in mouse RAW 264.7 cells; also: nearly all actives have a fitted effect of over 55% in size
TCR activator = activators of T cell receptors; 330,000 tested, under 10 active; primary human leukocytes, anti-CD3, IL-2 HTRF, 48 h; Potency, µM (top dose mostly 9.22 µM), hits mostly activators
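Human primary leukocytes + a-CD3 beads + cpd, 48 hr; IL-2 in supernatant by HTRF (ex 320nm / em 665nm). No co-stimulatory signal supplied.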
A number is an active result; – = inactive; ? = inconclusive; · = no result given; ! = not active in a repeat. Hits are enriched below; roughly 4.2% of the tested compounds scored in any of these assays. Unless noted, calls follow the shape of the dose curve; as a rule, active = well fitted curve in the direction sought with a large enough effect; inconclusive = small, poorly fitted or top-dose-only effect, or another doubt; inactive = no such curve, though single readings can be large; an effect the other way counts as inactive or inconclusive.

SMILES	ClpP mod	Sfp inh	uPA generation	TCR activator
Oc1ccc(-c2cn3c(n2)SCC3)cc1O	–	18µM	–	–
Cc1cc(CN(C)C)c(O)c(C2(C)CCCCC2)c1	22.4µM	–	–	–
CCOc1ccc(-n2c(=O)c3sc4ccccc4c3n(Cc3cccc(C)c3)c2=O)cc1	–	·	·	·
Oc1ccc(-c2nc(-c3ccc(O)c(O)c3)cs2)cc1	–	79.4µM	–	–
CS/C(N)=N/N=C/c1ccc([N+](=O)[O-])cc1	–	79.4µM	–	–
O=C(NC(=S)N1CCN(C(c2ccccc2)c2ccccc2)CC1)c1ccc(S(=O)(=O)N2CCOCC2)cc1	–	–	–	–
Cc1ccc(C)c(C(C)NC(=O)CC#N)c1 (stereo not given)	–	–	–	–
O=C(Nc1ccccc1SC(=O)c1ccccc1)c1ccccc1	–	·	·	·
Cc1ccc(S(=O)(=O)c2nnn3c2nc(NCc2ccccc2)c2sccc23)cc1	20µM	·	·	·
O=C(NCc1ccco1)c1cccc(Br)c1	–	71µM	–	–
COCCCNC(=S)NNC(=S)NCCCOC	·	45µM	–	–
CCC1CN(C(=O)N2CCC(C(=O)Nc3cc(C)ccc3C)CC2)c2ccccc2O1 (stereo not given)	–	·	·	·
COc1ccc2sc(N(Cc3cccnc3)C(=O)c3cccs3)nc2c1	–	·	·	·
COC(=O)c1ccc(-c2ccc(/C=N/NC(=O)CC3(C)OCCCO3)o2)cc1	·	50µM	–	–
Cc1ccc(-n2nnnc2C(=Cc2ccc(N(C)C)cc2)c2nnnn2-c2ccc(C)cc2)cc1	–	–	–	–
CCc1nc2ccc(C(=O)NCCCn3ccnc3)cn2c1N(C)Cc1ccc(OC)cc1	–	·	·	·
CCOC(=O)CC(NC(=O)CCc1c(C)nc2c(-c3ccccc3)c(C)nn2c1C)c1ccc(C)cc1 (stereo not given)	–	·	·	·
Cc1ccc(C)c(-n2c(N)c(C(N)=O)sc2=S)c1	–	–	–	–
Cc1ccc(Cl)cc1NC(=O)Cn1c(=O)cc(C)c2c(C)nn(C)c21	–	·	·	·
CCOc1ccc(-n2cc(-c3ccccc3)c3c(NCCc4ccccc4)ncnc32)cc1	25.1µM	·	·	·
COc1ccc(N2C(=O)c3ccccc3NC2c2ccc(OC)c(COc3ccccn3)c2)cc1 (stereo not given)	25µM!	–	–	–
CCN(CC)c1ccc(C=C(c2nnnn2-c2ccccc2)c2nnnn2-c2ccccc2)cc1	28µM	–	–	–
O=c1c2c(-c3ccccc3)csc2nc2c3ccccc3c(NCCN3CCOCC3)nn12	·	35µM	–	–
CCn1c(C)c(CS(=O)(=O)c2ccccc2)[nH]c1=O	·	25.1µM	–	–
Cc1noc(C)c1S(=O)(=O)N(CC(=O)NCc1ccccc1Cl)c1ccc(C(C)C)cc1	–	·	·	·
SMILES	ClpP mod	Sfp inh	uPA generation	TCR activator
COc1ccc(/C=C/C(=O)c2c(O)c(OC)c3occc3c2OC)cc1OC	–	·	·	·
Cc1ccn2c(/C=N/OCc3cccc(F)c3)c(-c3ccc(Cl)cc3)nc2c1	25µM	?	–	–
COc1ccc(-n2c(=S)[nH]c3[nH]ncc3c2=O)cc1	·	50µM	–	–
COc1cccc(C(=O)NC(=S)Nc2ccc(Cl)cc2C(=O)O)c1	·	50µM	–	–
COCC(=O)Nc1ccc(N2CCCC2)c(S(=O)(=O)Nc2ccccc2OC)c1	–	·	–	–
CNC(=S)NNS(=O)(=O)c1ccc(OC)cc1OC	·	25.1µM	–	·
COc1cc(/C=C2\SC(=S)N(C(C(=O)O)c3ccccc3)C2=O)ccc1O (stereo not given)	–	?	–	–
C=CCn1c(SCC(=O)NC2CCCC2)nnc1-c1ccncc1	25.1µM	–	–	–
CC1=C(C(=O)Nc2ccc(C)cn2)C(c2cnn(C)c2)C2=C(CCCC2=O)N1 (stereo not given)	6.3µM	–	–	–
CC(C)CCOc1ccc(-c2c(=O)n(OCc3ccc([N+](=O)[O-])cc3)c3ccccc3[n+]2[O-])cc1	–	–	·	–
COc1cc(N2C(=O)C=CC2=O)c(OC)cc1Cl	·	3.5µM	–	–
O=C(NCCC(=O)N1CCCC1)c1ccccc1Cl	–	–	–	–
COc1cc(OC)c([N+](=O)[O-])cc1/C=N/NC(=O)c1ccncc1	–	35µM	–	–
CC1(C)CC(=O)c2cc(OCC(=O)O)ccc2O1	25µM	–	·	·
CCN=c1scc(-c2ccco2)n1/N=C/c1ccc(O)cc1	–	35µM	–	–
O=C(Nc1ccc(F)cc1)Nc1ccc([N+](=O)[O-])cn1	·	–	–	–
CCc1ccccc1NC(=O)Cn1ccn(Cc2ccccc2)c(=O)c1=O	–	·	·	·
COc1ccc(C(=O)Nc2ccccc2C(=O)NCc2cccnc2)cc1	–	–	7.08µM	–
Cc1nc2nc(SCC(=O)NC(C)c3ccccc3)nn2c(C)c1Cc1c(F)cccc1Cl (stereo not given)	–	·	·	·
Cc1cccc(Cn2c(-c3cccc(Br)c3)nc3ccccc32)c1	32µM	·	·	·
S=c1[nH]cnc2sc(Nc3ccccc3)nc12	–	2.2µM	–	–
COc1ccccc1NS(=O)(=O)c1cc(NC(=O)CCNC(C)=O)ccc1N1CCCCC1	·	·	–	–
C=C1CC[C@H](O)C/C1=C/C=C1\CCC[C@]2(C)C([C@H](C)CC[C@@H](O)C(C)(C)O)CC[C@@H]12 (stereo not given in full)	·	–	·	·
O=C(CSc1n[nH]c(=O)n1Cc1ccco1)c1ccc2c(c1)OCCO2	–	–	–	–
Cc1ccc(/C(=N/Nc2nc3ccccc3s2)C2=C(O)c3ccccc3C2=O)cc1	–	79.4µM	·	–
SMILES	ClpP mod	Sfp inh	uPA generation	TCR activator
COc1ccc2nc(Cl)c(C3CC(c4ccco4)=NN3C(=O)CCCC(=O)O)cc2c1 (stereo not given)	·	35µM	–	–
COC(=O)c1[nH]c2cccc(OC)c2c1NC(=O)CCN1CC(C)CC(C)C1 (stereo not given)	–	–	–	–
O=C(O)CNC(=O)CC1S/C(=N/N=C2\CSC(=O)N2)NC1=O (stereo not given)	–	4µM	–	–
O=C(CSc1nnc2scc(-c3ccccc3)n12)Nc1ccc(Cl)cc1	–	·	·	·
C=CCNC(=O)c1sc(=S)n(-c2ccc(C(=O)OCC)cc2)c1N	–	20µM	·	–
Cc1cc(C)n2nc3nc4c(cc3c2n1)CCCC4	12.6µM	–	–	–
COc1ccc(C(=O)NNc2ncnc3c2cnn3-c2ccc(C)c(Cl)c2)cc1	–	·	·	·
CC(C)c1nc(N2CCOCC2)c(C#N)c2c1CCC2	25.1µM	–	–	–
Cc1cc(SCC(=O)NCc2ccccc2Cl)nc(=O)[nH]1	–	·	·	·
Cc1cc(C(=O)NCc2cc(C)n(C)n2)sc1-c1ccccc1	25.1µM	–	–	·
COc1ccc(C(C)=O)c(OCC(=O)NCCC2=CCCCC2)c1	–	·	·	·
CCn1c(=O)c(C(=O)NNC(=O)c2ccccc2)c(O)c2ccccc21	·	–	–	–
N=c1c2c(n(Cc3ccc(Br)cc3)c3c1CCC3)CCCC2	–	–	3.98µM	–
Cc1ccc(/C=C/C(=O)NCCc2c[nH]c3ccccc23)o1	–	28µM	–	–
Brc1ccc2c(c1)C(C1=NCCN1)c1ccccc1CS2 (stereo not given)	–	–	0.5µM	–
CC(=O)c1ccc(S(=O)(=O)N2CCN(C(=O)c3ccc(COc4ccccc4)o3)CC2)cc1	–	·	–	–
